From the supplement of paper PMC6555819

Test system: THRa homodimer (NR concentration 90 nM)
Test: PBM binding z-score (relative to random genomic background probes); higher = stronger binding; sequences stand for … in GC…GCGATTGACAGCGTAGAATGAAGG
Summary of the method: (§1)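 Regression normalization was applied to scanned fluorescence from custom Agilent 4×180K protein-binding microarrays. Before scanning, arrays were incubated 1 h with ligand-free nuclear receptor dimers, and binding was detected with antibodies against each partner (one per run). Binding z-scores use the random background probes as reference.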

Row | Sequence | PBM binding z-score
1 | CAAACTAGGTCACAGAGGTCACAGTCCGTGCGTA | 3.58
2 | GGAGACAGGTGAAACGCAGGTAACTCAGGGTGGC | 0.0199
3 | CCTATTAGTTGATCATAAGGGCAACCGAAGCTCG | 1.05
4 | GGAACGAGGGCATTTGAGTTGATAGCATGGCGAT | -0.202
5 | GCTTACGGGTCATAGGTTATAGCATGAATAGAAT | 0.18
6 | TCTTGTAGATCAAGCAGGTTAAGGAAGCCTGAGT | -0.359
7 | CCAAGTTGGTCAAGGTCACACACGCTATAGGTAC | 4.34
8 | CCTAACAGGCCAATCTGGGTCACTCAAGGCTTGA | 0.717
9 | GCTAGCAGGCCATTTGGTTCACTCAATGACGGGC | -0.949
10 | ACTCGGAGGACAAAGGTCAGAGCAACGCCAGTGA | 0.599
11 | ATCTCTAGGTAAAGATAGATCAGTGAATGCAAAT | -0.214
12 | AGAATGAGGTTACCAAAGATCACGGAAACGCTTG | 0.696
13 | TCAAATAGGTAATACAGGTGAAAGTCGGCATCTA | -0.0126
14 | CCGACTGGGGCAAAGGATACCATACTCAGTACGA | -0.322
15 | CTCGTAAGGTCGGTTGAGGTGAGTATACGGATAA | 2.39
16 | GCGATTGGGGCATCAGCAGGTTACCATAACTTAA | 0.429
17 | ATCTCTAGGTAAGACTCAGGTCAGTGAAGAACGC | 2.37
18 | TCATATAGGTAAACAGGTGGAAGTCCGTAAGTTA | 0.00908

Test system: VDR:RXRa (NR concentration 270 nM, RXRa partner concentration 90 nM)
Test: as above
Summary of the method: as §1

Row | Sequence | PBM binding z-score
19 | TATACAGGGTCAAAGGCCAGTGTACGAATGTCGA | 4.84
20 | AGAACGAGGGCACTCTGAGTTGATAGCAGAGTAG | 1.88
21 | CCTAGTTGGTCAGGCGGTCACACACCGGATATGA | 0.0126
22 | CCTCGGAGGACAACAGGAGGTCAGAGCAGCCAGA | 1.94
23 | GCAGACAGGTGAAACGTAGGTAACTCAGGGTGGC | -0.315
24 | GATACAGGGTCAGTTAGAGGCCAGAGTATGGAAA | 2.97
25 | CGAACTAGGTCATCCAGGGCAGTGAATACATTGA | 5.26
26 | TCTCGGAGGACACTAAGGTCAGAGCTTTCCAGAG | 3.31
27 | CAAACTAGGTCAAGAGGGCAAAGTCCGCTTCCCG | 3.46
28 | GCATATAGGTAATACAAGGAGAAAGTCCGATTGT | -0.177
29 | TCTTGTAGATCATCAGGTTAAGAAAGCTGGCCAA | 0.814
30 | CTCGAAATGTCGGTTGAGGTGAGTATACGGATAA | -0.148
31 | AGAATGAGGTGACCAAAGATCAGGGAAACGCTTG | 0.0943
32 | TCATACAGGTGAAGGTAACTCAGGTACGCAGTCG | 1.36
33 | ACAAACAGGTGATGAAGGTAACTCAGGCTATCAT | 0.56
34 | ATACCAAGGTGATCGTGAGGTCGTTCATACTAAC | 3.58
35 | ATCGCAAGGTCGAAGGTGAGTATACCCACCCGAA | 1.8
36 | CATACAGGGTCAGCTAGGCTAGAGTAGGGACGGC | 3
37 | CCGAGTTGGTCAGGAGGTCACACACCGGATATGA | 4.19
38 | CCGACTGGGGTAAAGGTTACCATACTCAGTACGA | 1.18

Row | Sequence | PBM binding z-score
39 | TCTTGTAGCTCAAGCAGGTTAAGAAAGCCTGAGT | -0.0447
40 | CAAACTAGGTCAAAGGTCGAAGTCGAGCCAACCA | 5.03
41 | CAAACTAGGTCACAGAGGTCACAGTCCGTGCGTA | 7.66
42 | GGAGACAGGTGAAACGCAGGTAACTCAGGGTGGC | -0.319
43 | CCTATTAGTTGATCATAAGGGCAACCGAAGCTCG | 0.485
44 | GGAACGAGGGCATTTGAGTTGATAGCATGGCGAT | 4.22
45 | GCTTACGGGTCATAGGTTATAGCATGAATAGAAT | 3.91
46 | TCTTGTAGATCAAGCAGGTTAAGGAAGCCTGAGT | -0.0838
47 | CCAAGTTGGTCAAGGTCACACACGCTATAGGTAC | 4.79
48 | CCTAACAGGCCAATCTGGGTCACTCAAGGCTTGA | 1.04
49 | GCTAGCAGGCCATTTGGTTCACTCAATGACGGGC | 1.28
50 | ACTCGGAGGACAAAGGTCAGAGCAACGCCAGTGA | 3.39
51 | ATCTCTAGGTAAAGATAGATCAGTGAATGCAAAT | 0.00458
52 | AGAATGAGGTTACCAAAGATCACGGAAACGCTTG | 1.97
53 | TCAAATAGGTAATACAGGTGAAAGTCGGCATCTA | 1.28
54 | CCGACTGGGGCAAAGGATACCATACTCAGTACGA | -0.368
55 | CTCGTAAGGTCGGTTGAGGTGAGTATACGGATAA | 1.75
56 | GCGATTGGGGCATCAGCAGGTTACCATAACTTAA | 0.0705
57 | ATCTCTAGGTAAGACTCAGGTCAGTGAAGAACGC | 0.693
58 | TCATATAGGTAAACAGGTGGAAGTCCGTAAGTTA | 0.7
